# Data: the supplement of paper PMC13380429
# Values without a mark were called inactive.
# Test system: Vero E6 infected with SARS-CoV-2
# Experiment: inhibition of SARS-CoV-2 cytopathic effect; higher = more antiviral protection, active = above 15
# Details: 8.33 nM; 48 h
row,SMILES,inhibition of SARS-CoV-2 cytopathic effect [%]
1,Cc1cc(C)nc(NS(=O)(=O)c2ccc(NC(=S)NC(=O)COc3ccc(Br)cc3Cl)cc2)n1,-0.46
2,CC(=O)Oc1cc2c(s1)CCN(C(C(=O)C1CC1)c1ccccc1F)C2 (centres undefined) [prasugrel],1.62
3,CN1CCN(CCCN2c3ccccc3Sc3ccc(S(=O)(=O)N(C)C)cc32)CC1 [thioproperazine],6.36
4,CCCCCCCCCCCC[N+](C)(C)CCOc1ccccc1 [domiphen],-1.64
5,COC[C@H]1OC(=O)c2coc3c2[C@@]1(C)C1=C(C3=O)[C@@H]2CCC(=O)[C@@]2(C)C[C@H]1OC(C)=O [wortmannin],-1.71
6,O=C1O[C@H]([C@@H](O)CO)C(O)=C1O,-0.03
7,Oc1ccc2c3c1O[C@H]1c4[nH]c5ccccc5c4C[C@@]4(O)[C@@H](C2)N(CC2CC2)CC[C@]314 [naltrindole],3.59
8,Cc1ccc2c(=O)c3ccccc3n(CCCN)c2c1C,4.23
9,CNCCN(C)Cc1c[nH]nc1-c1ccc(O[C@H]2C[C@H](OCCC3CCOCC3)C2)cc1,-0.78

# Same assay, conditions: 100 nM; 48 h
row,SMILES,inhibition of SARS-CoV-2 cytopathic effect [%]
1,Cn1c(CNc2ccc(C(=N)N)cc2)nc2cc(C(=O)N(CCC(=O)O)c3ccccn3)ccc21 [dabigatran],-0.12
2,COC(=O)N/N=C/c1c[n+]([O-])c2ccccc2[n+]1[O-] [carbadox],0.99
3,Clc1ccc2nsnc2c1NC1=NCCN1 [tizanidine],1.5
4,COc1cc2c(NC3CCN(C)CC3)nc(N3CCCN(C)CC3)nc2cc1OCCCN(C)C,3.09
5,C/C=C1/[C@H](O[C@@H]2O[C@H](CO)[C@@H](O)[C@H](O)[C@H]2O)OC=C(C(=O)OC)[C@H]1CC(=O)OCCc1ccc(O)c(O)c1 [oleuropein],-0.09
6,CS(=O)(=O)c1ccc(Oc2cc(F)cc(C#N)c2)c2c1[C@H](O)C(F)(F)C2,0.38
7,FC(F)(F)Oc1ccc2nc(-c3ccc(OCCOCCOc4ccc(-c5nc6ccc(OC(F)(F)F)cc6[nH]5)nc4)cn3)[nH]c2c1,0.99
8,O=C(NN1C(=O)[C@@H]2[C@@H]3C=C[C@@H]([C@H]4C[C@@H]34)[C@@H]2C1=O)c1ccc(C(F)(F)F)cc1 [tecovirimat],2.71
9,C=C1CC[C@H](O)C/C1=C/C=C1\CCC[C@]2(C)[C@@H]([C@H](C)CCCC(C)(C)O)CC[C@@H]12 [calcifediol],-3.43
10,CCNC(=O)CC[C@H](N)C(=O)O [L-theanine],-3.29
11,COc1ccc(CC(C)NCC(O)c2ccc(O)c(NC=O)c2)cc1 (centres undefined) [formoterol],1.69
12,CNC(=O)[C@@H](Cc1ccccc1)N(C)C(=O)[C@@H](Cc1ccc2ccccc2c1)N(C)C(=O)/C=C/CC(C)(C)N [tabimorelin],-1.39
13,CC(C)OC(=O)CNC(=O)[C@H](CS)NC(=O)CC[C@H](N)C(=O)O [glutathione-monoisopropyl-ester],-0.65
14,COc1cn(-c2ccc(-n3cccn3)cc2F)nc(-c2ccnn2-c2ccccc2)c1=O,0.79
15,S=C(S)N1CCCC1 [pyrrolidine-dithiocarbamate],4.28
16,O[C@H]1CC[C@H](Nc2ncc3nc(Nc4c(F)cc(F)cc4F)n([C@H]4CCOC4)c3n2)CC1,0.98
17,COc1ccccc1C(=O)Nc1cccc(NC(=O)c2cccc(C)c2)c1,2.82
18,CN(C)CC(c1ccc(O)cc1)C1(O)CCCCC1 (centres undefined) [desvenlafaxine],4.53
19,CC(C)NC(=O)N1CC[C@H](NC2=Nc3cc(F)ccc3N(CC(F)F)c3ccc(Cl)cc32)C1,3.33
20,[O-][n+]1ccccc1[S-].[O-][n+]1ccccc1[S-].[Zn+2] [pyrithione-zinc],1.01

row,SMILES,inhibition of SARS-CoV-2 cytopathic effect [%]
1,CCOc1cc([C@@H](CS(C)(=O)=O)N2C(=O)c3cccc(NC(C)=O)c3C2=O)ccc1OC [apremilast],1.6
2,C/C=C/c1cc(OC)c(OC)cc1OC [alpha-asarone],-3.56
3,CN(C)CC[C@H](CSc1ccccc1)Nc1ccc(S(=O)(=O)NC(=O)c2ccc(N3CCN(Cc4ccccc4-c4ccc(Cl)cc4)CC3)cc2)cc1[N+](=O)[O-],-6.74
4,CC(C)(C)NCC(O)c1cc(O)cc(O)c1 (centres undefined),-1.85
5,C[C@]12CC[C@H]3[C@@H](CC[C@@]45O[C@@H]4C(O)=C(C#N)C[C@]35C)[C@@H]1CC[C@@H]2O [trilostane],-1.2
6,O=C1CN(/N=C/c2ccc(-c3ccc([N+](=O)[O-])cc3)o2)C(=O)N1 [dantrolene],-1.1
7,CCCCn1c(-c2ccccc2)nc(-c2ccccc2)c1CN(Cc1ccc2c(c1)OCO2)Cc1ccc2c(c1)OCO2,-0.2
8,CC(CN1c2ccccc2Sc2ccccc21)N(C)C (centres undefined) [promethazine],-1.28
9,C=CC(=O)Nc1cccc(Oc2nc(Nc3ccc(N4CCN(C)CC4)cc3OC)ncc2Cl)c1,-0.84
10,Cc1onc(-c2ccccc2Cl)c1C(=O)N[C@@H]1C(=O)N2[C@@H]1SC(C)(C)[C@@H]2C(=O)O [cloxacillin],0.8
11,CCCCCCCCCCCCCCCCCCCCCCCCC(=O)O [pentacosanoic-acid],-0.07
12,Cc1cc(C)nc(NS(=O)(=O)c2ccc(NC(=S)NC(=O)COc3ccc(Br)cc3Cl)cc2)n1,-0.98
13,CC(=O)Oc1cc2c(s1)CCN(C(C(=O)C1CC1)c1ccccc1F)C2 (centres undefined) [prasugrel],0.43
14,CN1CCN(CCCN2c3ccccc3Sc3ccc(S(=O)(=O)N(C)C)cc32)CC1 [thioproperazine],5.52
15,CCCCCCCCCCCC[N+](C)(C)CCOc1ccccc1 [domiphen],0.17
16,COC[C@H]1OC(=O)c2coc3c2[C@@]1(C)C1=C(C3=O)[C@@H]2CCC(=O)[C@@]2(C)C[C@H]1OC(C)=O [wortmannin],-2.28
17,O=C1O[C@H]([C@@H](O)CO)C(O)=C1O,-1.22
18,Oc1ccc2c3c1O[C@H]1c4[nH]c5ccccc5c4C[C@@]4(O)[C@@H](C2)N(CC2CC2)CC[C@]314 [naltrindole],1.09
19,Cc1ccc2c(=O)c3ccccc3n(CCCN)c2c1C,-0.41
20,CNCCN(C)Cc1c[nH]nc1-c1ccc(O[C@H]2C[C@H](OCCC3CCOCC3)C2)cc1,4.05
